Assay outcomes (PubChem BioAssay)
FMDV inh – blocks foot and mouth disease virus; FMDV antiviral cell-based qHTS; Potency, µM (titrated, usually from 57.9 µM), most hits filed as inhibitors; 410,000 tested, 1.2% active; calls by dose curve; tested in HEK293T cells; further: read-out not given here; nearly all actives have a fitted effect of over 45% in size
VACV Venus inh – inhibitors of vaccinia virus (Venus reporter); Vaccinia virus Venus reporter expression, fluorescence; Potency, µM (doses to about 36.5 µM), usual class: inhibitors; 330,000 tested, 0.46% active; AID 720580; calls by dose curve; tested in A549 cells; further: nearly all actives have a fitted effect of over 30% in size
Vaccinia mCherry – inhibitors of vaccinia virus infection (mCherry reporter signal); Vaccinia virus mCherry reporter infection, fluorescence; Potency, µM (doses to about 36.5 µM), actives largely listed as inhibitors; 310,000 tested, 0.63% active; calls by dose curve; tested in A549 cells; further: nearly all actives have a fitted effect of over 35% in size
Giardia FBPA inh – blocks Giardia fructose-bisphosphate aldolase activity; A8B2U2; purified Giardia FBPA; Potency, µM (highest dose often 59.6 µM), most hits filed as inhibitors; 290,000 tested, 0.71% active; AID 2451; active means well fitted inhibition curve with a large enough effect; inconclusive means small, poorly fitted or top-dose-only effect, or effect the other way; further: nearly all actives have a fitted effect of over 55% in size
Target sequence (A8B2U2 whole entry, looked up): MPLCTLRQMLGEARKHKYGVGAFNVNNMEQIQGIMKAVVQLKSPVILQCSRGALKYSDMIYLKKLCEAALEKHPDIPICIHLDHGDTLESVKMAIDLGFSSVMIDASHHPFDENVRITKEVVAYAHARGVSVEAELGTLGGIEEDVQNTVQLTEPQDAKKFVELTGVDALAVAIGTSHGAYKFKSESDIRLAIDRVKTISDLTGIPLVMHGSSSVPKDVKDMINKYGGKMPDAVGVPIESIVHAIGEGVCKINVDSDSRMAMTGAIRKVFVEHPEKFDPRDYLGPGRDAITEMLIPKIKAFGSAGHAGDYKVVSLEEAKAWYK
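40 nM FBPA preincubated 10 min at RT with compound (up to 57.5 uM final), then substrate plus GAPDH/TPI/NAD/arsenate coupling and diaphorase/resazurin added. Fluorescence read after 20 min at RT, 525/598 nm.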
Of the large screens only hits and unclear results are named; the others gave an inactive call. In the library only some 2.2% were active in any assay of this set; here they are far more common.

CCCC(=O)N(C1CC(C)C(C#N)(C#N)C1(C#N)C#N)N(C)C (stereo not drawn)	FMDV inh 16µM
CC(=O)c1ccccc1C(=O)NCC1Cc2cccc(-c3cccnc3)c2O1 (stereo not drawn)	none (no result: Giardia FBPA inh)
CC(=O)c1cccc(NC(=O)c2c(F)c(F)c(F)c(F)c2F)c1	VACV Venus inh 10µM (no result: Vaccinia mCherry)
COc1cccc(-c2nnc3n2N=C(c2c(OC)cccc2OC)CS3)c1OC	none (no result: FMDV inh, VACV Venus inh, Vaccinia mCherry)
CCOc1cc(/C=C2\CCC/C(=C\c3cc(Cl)c(O)c(OCC)c3)C2=O)cc(Cl)c1O	FMDV inh 16µM
O=c1[nH]c(=O)c2ncn(C3OC(CO)C(O)C3O)c2[nH]1 (stereo not drawn)	none (no result: FMDV inh, Giardia FBPA inh)
CN1C(=O)/C(=C\c2ccc(Br)s2)C(=O)NC1=S	FMDV inh 31.6µM
O=C(NCCc1csc(-c2ccc(Cl)cc2)n1)c1cccs1	FMDV inh 25.1µM (no result: Giardia FBPA inh)
Cc1ccc2nc(-c3ccc(C)c(NC(=O)COc4ccccc4Cl)c3)oc2c1	none (no result: FMDV inh, Giardia FBPA inh)
c1ccc2nccnc2c1	VACV Venus inh 3.55µM, Vaccinia mCherry 11.2µM (no result: FMDV inh, Giardia FBPA inh)
CN1C/C(=C/c2ccsc2)C(=O)/C(=C/c2ccsc2)C1	FMDV inh 28µM, VACV Venus inh inconclusive, Vaccinia mCherry inconclusive
C[C@H]1C=CC(=O)O[C@H]1c1ccccc1	VACV Venus inh 3.16µM, Vaccinia mCherry inconclusive
COc1ccc(OCC(=O)NNc2c3ccccc3nc3ccccc23)cc1	FMDV inh 22.4µM, VACV Venus inh inconclusive
CC(=O)N(C1=C(Cl)C(=O)c2ccccc2C1=O)C1CCCCC1	FMDV inh inconclusive, VACV Venus inh inconclusive, Vaccinia mCherry inconclusive, Giardia FBPA inh 1.58µM
C=CCn1c(SCC(=O)O)nc2sc(CC)cc2c1=O	none
O=C(Nc1ccc(Cl)c(Cl)c1)N1CCC(c2ccccc2)C1 (stereo not drawn)	none (no result: Giardia FBPA inh)
Cc1ccc([C@H]2C[C@H](O)[C@@H](n3cc(C4CC4)nn3)CN2Cc2cccs2)cc1	VACV Venus inh 11.2µM, Vaccinia mCherry inconclusive (no result: Giardia FBPA inh)
CC(C)=CCC/C(C)=C/CNC(=O)C[C@H]1C[C@H](C(=O)N2CCOCC2)[C@@]2(C)c3[nH]c4cc(-c5ccco5)ccc4c3CCN2C1=O	FMDV inh inconclusive, VACV Venus inh 11µM, Vaccinia mCherry inconclusive (no result: Giardia FBPA inh)
Nc1ccc(Cn2ccc3c4c(N)nc(N)nc4ccc32)cc1	FMDV inh inconclusive, VACV Venus inh inconclusive, Vaccinia mCherry 0.35µM (no result: Giardia FBPA inh)
N#CCCCS(=O)(=O)c1nnnn1-c1ccc(Br)cc1	none (no result: FMDV inh, VACV Venus inh, Vaccinia mCherry)
CCOC(=O)c1c(NC(=O)/C=C/C(=O)O)sc(C)c1-c1ccc(C)c(C)c1	FMDV inh 31.6µM (no result: VACV Venus inh, Vaccinia mCherry)
COc1ccc(Cn2c(SCc3ccc(C)cc3)nc3cc(OC)c(OC)cc3c2=N)cc1Cl	FMDV inh 35.5µM
CCc1ccc(NC(=O)c2ccc(F)c(S(=O)(=O)N(CC)c3ccccc3)c2)cc1	FMDV inh inconclusive
Cc1ccc(F)cc1CNC(=O)c1sc2ncnc(NCC3CCCO3)c2c1C (stereo not drawn)	none (no result: Giardia FBPA inh)
Cn1cccc1/C=C1/C(=O)NC(=S)N(Cc2ccc(F)cc2)C1=O	FMDV inh 28µM
C[C@@]12C=Cc3occc3C1CC[C@@]13C[C@@H](CCC12)[C@@](O)(CO)C3 (stereo partly drawn)	none (no result: FMDV inh, VACV Venus inh, Vaccinia mCherry)
COc1ccc(O)c(CN2CCC3(CC2)c2ccccc2[C@@H](NC(=O)c2cccc(F)c2)[C@@H]3OC)c1	none (no result: Giardia FBPA inh)
Cc1nn(-c2ccc(F)cc2)c(C)c1CNC(=O)c1ccc(-n2cc(NC(=O)c3ccoc3)cn2)cc1	none (no result: Giardia FBPA inh)
COc1ccc(-c2cc(C(=O)NC(Cc3cc4ccccc4[nH]3)C(=O)O)c(C)o2)cc1OC (stereo not drawn)	none
COc1ccc(CN2CCCC(n3cc(C(=O)NC4CCCC4)nn3)C2)c(O)c1 (stereo not drawn)	none (no result: Giardia FBPA inh)
CCCCCCCn1ccc(=N)cc1	FMDV inh inconclusive, VACV Venus inh inconclusive (no result: Vaccinia mCherry)
COc1ccc(C(=O)c2ccc(Cl)cc2)c2ccccc12	VACV Venus inh inconclusive (no result: Vaccinia mCherry)
O=C1C=CC(=C(c2ccc(O)cc2)c2ccc(O)cc2)C=C1	FMDV inh 12.6µM
Cc1ccc(N2CSC3=C(C#N)C(c4cccs4)CC(=O)N3C2)cc1 (stereo not drawn)	Giardia FBPA inh inconclusive
CC(O)(c1ccccc1)[N+]1(CC(=O)c2ccccc2)C=CC=C1 (stereo not drawn)	none (no result: FMDV inh, Giardia FBPA inh)
Nc1cnn(C2OC(CO)C(O)C2O)c(=O)n1 (stereo not drawn)	Vaccinia mCherry inconclusive
COc1ccc(N2CCN(Cc3nc4ccsc4c(=O)[nH]3)CC2)cc1	none (no result: VACV Venus inh, Vaccinia mCherry)
CC1Cc2ccccc2N1S(=O)(=O)c1cccc(C(=O)N2CCN(c3ncccn3)CC2)c1 (stereo not drawn)	FMDV inh inconclusive, Vaccinia mCherry 1.58µM
CC[C@]12c3[nH]c4cc(-c5ccco5)ccc4c3CCN1C(=O)[C@@H](CC(=O)NCCCN(C)C)C[C@@H]2C(=O)N1CCN(C(=O)c2ccco2)CC1	none (no result: Giardia FBPA inh)
COc1ccc(C(=O)/C=C2/C(=O)Nc3ccccc32)cc1OC	FMDV inh 32µM
COc1cc(/C=N/NC(=O)c2ccc(-c3ccccc3)cc2)cc(OC)c1OC	VACV Venus inh inconclusive, Vaccinia mCherry 5.62µM
O=c1c2ccccc2nc(/C=C/c2cc(Br)ccc2O)n1CCCO	FMDV inh 25µM, VACV Venus inh inconclusive, Vaccinia mCherry 11µM
Cc1ccsc1C(=O)C1CCCN(Cc2cnc(N3CCOCC3)s2)C1 (stereo not drawn)	FMDV inh 25µM
O=C(NCC1CCN(c2ccc(S(=O)(=O)N3CCOCC3)cc2)CC1)c1ccc(Cl)cc1	FMDV inh 40µM, VACV Venus inh inconclusive (no result: Vaccinia mCherry)
CCCCc1nc2c(c3c1C[C@H](C)OC3)CN(C(=O)N[C@@H](C)c1ccccc1)CC2	none (no result: FMDV inh, VACV Venus inh, Vaccinia mCherry)
Cc1ccc2nc(NC(=O)CCCc3nc4ccccc4s3)sc2c1	none (no result: Vaccinia mCherry)
COc1ccccc1/C=C\C(=O)O	none
COc1ccc(OC)c2c(C)ccnc12	none (no result: FMDV inh, Giardia FBPA inh)
Oc1c(CN2CCN(c3ccccc3)CC2)cc(Br)c2cccnc12	FMDV inh inconclusive (no result: VACV Venus inh, Vaccinia mCherry)
COc1cc(C2C3=C(COC3=O)Oc3cc4c(cc32)OCO4)cc(OC)c1OC (stereo not drawn)	VACV Venus inh inconclusive, Vaccinia mCherry inconclusive (no result: Giardia FBPA inh)
Cc1nn(C)c(Cl)c1CN1CCOc2ccc(CN3CCC(Oc4cccnc4)CC3)cc2C1	FMDV inh inconclusive (no result: Giardia FBPA inh)
COc1cnc(-c2ccccn2)nc1Oc1ccc(Cl)c2ccccc12	FMDV inh 3.16µM (no result: VACV Venus inh, Vaccinia mCherry)
COc1ccc(-c2cc3c(nn2)-c2ccccc2C3=O)cc1	FMDV inh 10µM
CCOC(=O)Cn1c(-c2nonc2NC(=O)c2ccccc2F)nc2ccccc21	Vaccinia mCherry 10µM
CC(C)C(c1nnnn1Cc1ccco1)N1CCN(c2nc3ccccc3s2)CC1 (stereo not drawn)	FMDV inh 22.4µM
CC(=O)Nc1ccc(-c2nnc(SCc3ccccc3)n2C)cc1	none (no result: FMDV inh, Giardia FBPA inh)
COc1cc(O)c(C(=O)c2ccccc2)cc1O	Vaccinia mCherry inconclusive, Giardia FBPA inh 3.5µM
CCn1c(CCNC(=O)c2ccc(Cl)c(Cl)c2)nnc1SCCOc1ccc(OC)cc1	FMDV inh 40µM (no result: VACV Venus inh, Vaccinia mCherry)
COc1cc(=O)n2c(c1C(=O)N(C)Cc1cscn1)CCN(C(=O)c1ccc(C)c(C)c1)CC2	none (no result: Giardia FBPA inh)
O=C(CSc1nc2ccccc2c(=O)[nH]1)Nc1ccc([N+](=O)[O-])cc1	FMDV inh inconclusive, VACV Venus inh 20µM, Vaccinia mCherry inconclusive (no result: Giardia FBPA inh)
O=C1C(=C2SCCCS2)CC/C1=C\c1ccc(F)cc1	FMDV inh 5µM
COc1ccccc1N1CCN(C(c2cc3ccc(C)cc3[nH]c2=O)c2nnnn2C2CCCC2)CC1 (stereo not drawn)	Giardia FBPA inh 28µM (no result: VACV Venus inh, Vaccinia mCherry)
